Test results published in PubChem BioAssay.
Calls of active or inactive are those of the source.

Tests used:
[1] = test system: Human papillomavirus type 1a protein E7 (residues 44-93); assay: HPV1a E7 fragment binders on microarrays, primary screen, biochemical, small-molecule microarray, residues 44-93, 635 nm fluorescence (AID 1108); settings: small-molecule microarray binding, fluorescence 635 nm; higher = more signal;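 also: E7 fragment applied at 1 µg/mL in TBST for 1 h at 4 C; score combines spot fluorescence with its signal to noise ratio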
[2] = modulators of HCV replicon luciferase signal, primary screen, HCV replication inhibitor project, Huh7 cells, luciferase reporter (AID 1109); settings: 48 h, higher = more signal;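 also: huh7 hepatoma cells harbouring a luciferase neomycin HCV replicon reporter; luciferase luminescence as measure of HCV replicon replication; test concentration not given here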
[3] = target: Left-right determination factor 2 (Homo sapiens) (UniProt O00292); assay: LEFTY2 binders on small-molecule microarrays, primary screen, biochemical, small-molecule microarray, 635 nm fluorescence scan (AID 1110); settings: LEFTY2 binding, higher = more signal
Left-right determination factor 2 (Homo sapiens), sequence (O00292 whole entry, looked up): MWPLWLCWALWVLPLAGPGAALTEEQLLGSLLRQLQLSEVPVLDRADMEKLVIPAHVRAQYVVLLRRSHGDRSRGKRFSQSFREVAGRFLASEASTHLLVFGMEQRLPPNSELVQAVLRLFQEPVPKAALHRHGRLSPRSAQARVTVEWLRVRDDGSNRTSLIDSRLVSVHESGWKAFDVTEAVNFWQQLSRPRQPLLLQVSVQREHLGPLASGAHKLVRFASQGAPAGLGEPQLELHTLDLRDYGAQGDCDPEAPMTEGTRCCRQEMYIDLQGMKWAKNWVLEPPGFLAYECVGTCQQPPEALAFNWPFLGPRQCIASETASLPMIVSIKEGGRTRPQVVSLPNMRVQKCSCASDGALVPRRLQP

[4] = target: Calmodulin-1 (Homo sapiens) (UniProt P0DP23); assay: CALM1 binders on microarrays, EGTA buffer, profiling panel, biochemical, small-molecule microarray, Cy5-labelled CALM1 (AID 1111); settings: Cy5-CALM1 binding fluorescence, higher = more signal;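 also: labelled calmodulin applied in Tris saline Tween buffer holding calcium plus EGTA and DTT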
[5] = target: Calmodulin-1 (Homo sapiens) (UniProt P0DP23); assay: calcium-bound CALM1 binders on microarrays, profiling panel, artefact control for SMM control-protein annotation, biochemical, small-molecule microarray, Cy5-labelled CALM1, plus calcium (AID 1112); settings: Cy5-CALM1 binding fluorescence, higher = more signal;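 also: score merges spot fluorescence with signal to noise from triplicate slides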
[6] = small-molecule microarray binders of probe aWnt5a, primary screen, biochemical, biotinylated probe, 635/667 nm fluorescence (AID 1113); settings: higher = more signal;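 also: score merges 667 nm fluorescence intensity with signal-to-noise per printed feature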
[7] = small-molecule microarray binders of probe aShh, primary screen, biochemical, biotinylated probe, 635/667 nm fluorescence (AID 1114); settings: higher = more signal;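 also: probe is biotin-labelled aShh protein from a stem cell growth factor screen; measures binding of labelled protein to compounds printed on the slide; score merges feature fluorescence at 667 nm with signal-to-noise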
[8] = small-molecule microarray binders of probe aNog, primary screen, biochemical, biotinylated probe, 635/667 nm fluorescence (AID 1115); settings: higher = more signal;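 also: probe is biotinylated aNog protein used at 0.15 µg/mL for 1 h at 4 C; z-score combines 667 nm fluorescence of each spot with its signal to noise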
[9] = target: Torsin-1A-interacting protein 1 (Homo sapiens) (UniProt Q5JTV8); assay: LAP1 binders from COS7 cell lysate, primary screen, small-molecule microarray, 635/667 nm fluorescence (AID 1116); settings: COS7-hLAP1 lysate binding, 635 nm fluorescence, higher = more signal
Torsin-1A-interacting protein 1 (Homo sapiens), sequence (Q5JTV8 whole entry, looked up): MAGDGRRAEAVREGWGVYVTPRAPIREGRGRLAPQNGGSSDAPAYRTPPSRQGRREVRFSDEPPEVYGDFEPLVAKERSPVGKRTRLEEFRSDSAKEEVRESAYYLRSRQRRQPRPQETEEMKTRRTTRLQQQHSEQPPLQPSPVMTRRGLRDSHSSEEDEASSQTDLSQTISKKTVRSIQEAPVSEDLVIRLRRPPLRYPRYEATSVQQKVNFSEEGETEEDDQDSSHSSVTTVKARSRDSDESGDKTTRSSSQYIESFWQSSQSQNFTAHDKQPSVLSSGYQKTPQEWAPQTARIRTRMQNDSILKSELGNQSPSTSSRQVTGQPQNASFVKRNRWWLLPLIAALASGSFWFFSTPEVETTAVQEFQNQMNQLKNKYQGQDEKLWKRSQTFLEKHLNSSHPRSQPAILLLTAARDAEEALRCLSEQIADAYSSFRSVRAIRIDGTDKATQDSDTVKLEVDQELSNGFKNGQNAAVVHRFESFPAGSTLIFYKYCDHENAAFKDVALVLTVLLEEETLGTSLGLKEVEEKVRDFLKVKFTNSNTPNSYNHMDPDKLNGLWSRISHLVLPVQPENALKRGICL

[10] = target: Alpha-bungarotoxin (Bungarus multicinctus) (UniProt P60615); assay: alpha-bungarotoxin binders on microarray, profiling panel, artefact control for SMM control protein annotation, biochemical, small-molecule microarray, Alexa647 label, 635/667 nm fluorescence (AID 1117); settings: alpha-BTX-A647 binding fluorescence, higher = more signal
Alpha-bungarotoxin (Bungarus multicinctus), sequence (P60615 whole entry, looked up): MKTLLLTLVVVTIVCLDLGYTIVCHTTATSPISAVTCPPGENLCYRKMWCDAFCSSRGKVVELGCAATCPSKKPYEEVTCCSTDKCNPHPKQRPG

Albumin (Bos taurus) = Albumin (Bos taurus) (UniProt P02769); assay: bovine serum albumin binders on microarray, profiling panel, artefact control for SMM control protein annotation, biochemical, small-molecule microarray, Alexa647 label, 635/667 nm fluorescence (AID 1118); settings: BSA-A647 binding, fluorescence 635 nm, higher = more signal;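 also: score merges 667 nm emission intensity and signal-to-noise per printed compound spot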
Albumin (Bos taurus), sequence (P02769 whole entry, looked up): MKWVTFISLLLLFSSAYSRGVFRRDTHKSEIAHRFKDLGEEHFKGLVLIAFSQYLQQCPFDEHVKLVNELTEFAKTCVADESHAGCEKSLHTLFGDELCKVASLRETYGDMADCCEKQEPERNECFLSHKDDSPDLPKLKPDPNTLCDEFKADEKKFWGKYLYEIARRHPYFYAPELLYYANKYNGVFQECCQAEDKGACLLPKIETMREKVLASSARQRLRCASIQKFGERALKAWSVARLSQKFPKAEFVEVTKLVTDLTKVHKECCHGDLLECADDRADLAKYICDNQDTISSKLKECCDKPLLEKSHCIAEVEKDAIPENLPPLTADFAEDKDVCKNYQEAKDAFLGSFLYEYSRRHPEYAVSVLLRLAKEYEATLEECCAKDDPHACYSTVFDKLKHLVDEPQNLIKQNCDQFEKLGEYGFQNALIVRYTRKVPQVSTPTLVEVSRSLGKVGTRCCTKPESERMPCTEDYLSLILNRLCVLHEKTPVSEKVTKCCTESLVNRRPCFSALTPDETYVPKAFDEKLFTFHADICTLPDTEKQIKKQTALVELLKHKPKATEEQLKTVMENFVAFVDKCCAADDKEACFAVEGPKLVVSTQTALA

[11] = small-molecule microarray binders of probe aXIP, primary screen, biochemical, NeuroSMM set, 635/667 nm fluorescence (AID 1119); settings: higher = more signal, called active from +8 up or from −8 down;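 also: probe is the protein aXip251-270 applied at 1 µg/mL to compound-printed slides; binding of probe to printed compounds measured as 667 nm fluorescence plus signal to noise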
[12] = small-molecule binders of probe aNOTCH3, primary screen, biochemical, small-molecule microarray, 635/667 nm fluorescence (AID 1120); settings: higher = more signal;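 also: probe is a biotin-tagged antibody raised against NOTCH3 rather than NOTCH3 protein; score merges spot fluorescence near 667 nm with spot signal to noise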
[13] = small-molecule binders of probe aNOTCH2, primary screen, biochemical, small-molecule microarray, 635/667 nm fluorescence (AID 1121); settings: higher = more signal;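 also: score merges feature fluorescence read at 667 nm with its signal to noise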
[14] = target: Carbonic anhydrase 2 (Homo sapiens) (UniProt P00918); assay: CAII small-molecule binders, profiling panel, biochemical, small-molecule microarray, Alexa647-labelled CAII (AID 1122); settings: CAII-A647 binding fluorescence, higher = more signal
[15] = COS7 lysate on small-molecule microarray, probe aHis, 635 nm (AID 1123); settings: COS7 cell lysate, fluorescence, higher = more signal;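 also: z-score combines 667nm fluorescence intensity with signal-to-noise per printed compound spot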
[16] = compound binding in COS7 lysate, probe aLAP1, primary screen, cell lysate, small-molecule microarray (AID 1124); settings: probe aLAP1, fluorescence, higher = more signal;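 also: lysate comes from COS7 cells expressing LAP1 and is applied at 0.3 µg/mL; score merges spot fluorescence near 667 nm with signal-to-noise over triplicate slides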
Sam68 (KHDRBS1) = assay: Sam68 small-molecule binders, primary screen, biochemical, small-molecule microarray, 635 nm fluorescence (AID 1125); settings: small-molecule microarray binding, higher = more signal;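 also: score merges 667 nm channel intensity with signal to noise over triplicate slides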
[17] = test system: Chordin-like protein 2 (CHRDL2); assay: CHRDL2 small-molecule binders, primary screen, biochemical, small-molecule microarray, 635 nm fluorescence (AID 1126); settings: small-molecule microarray binding, fluorescence 635 nm; higher = more signal;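 also: printed compound slides probed with Chrdl2 protein at 4 µg/mL for 1 h at 4 C; score merges 667 nm emission intensity with signal to noise over three replicate slides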
[18] = target: Concanavalin-A (Canavalia ensiformis) (UniProt P02866); assay: ConA small-molecule binders, primary screen, artefact control for SMM control protein annotation, biochemical, small-molecule microarray, Alexa647 label, 635 nm (AID 1127); settings: ConA-A647 binding fluorescence, higher = more signal;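 also: z combines 667 nm emission intensity with signal-to-noise across three replicate slides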
Concanavalin-A (Canavalia ensiformis), sequence (P02866 whole entry, looked up): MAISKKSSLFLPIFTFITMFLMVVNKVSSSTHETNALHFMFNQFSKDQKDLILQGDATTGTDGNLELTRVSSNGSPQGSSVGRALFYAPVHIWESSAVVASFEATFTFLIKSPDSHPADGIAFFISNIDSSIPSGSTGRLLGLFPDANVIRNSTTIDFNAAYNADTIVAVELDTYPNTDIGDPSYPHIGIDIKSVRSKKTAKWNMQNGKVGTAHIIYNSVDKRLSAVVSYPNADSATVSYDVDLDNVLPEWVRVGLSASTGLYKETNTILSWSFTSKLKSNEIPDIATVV

Row | Structure (SMILES) | composite z-score [1] | z-score [2] | composite z-score [3] | composite z-score [4] | composite z-score [5] | composite z-score [6] | composite z-score [7] | composite z-score [8] | composite z-score [9] | composite z-score [10] | composite z-score (Albumin (Bos taurus)) | composite Z-score [11] | composite z-score [12] | composite z-score [13] | composite z-score [14] | composite z-score [15] | composite z-score [16] | composite z-score (Sam68 (KHDRBS1)) | composite z-score [17] | composite z-score [18]
1 | COCCCNC(=O)[C@]1(Cc2ccccc2N=[N+]=[N-])N=C(c2ccc(OCCCO)cc2)O[C@@H]1c1ccccc1CN=[N+]=[N-] | 1.45 | -3.09 | 0.331 | 1.5 | 0.813 | 0.0952 | 0.496 | 0.555 | 1.39 | 1.01 | 0.522 | 0.0955 (inactive) | 0.523 | 0.202 | 0.398 | 2.51 | 0.561 | 1.12 | 0.228 | 1.13
2 | CN1C(=O)C2C=CC(C(O)C(C)(C)C)N(Nc3ccccc3)C2C1=O (stereo not given) | -0.911 | 0.813 | -0.428 | -0.0143 | -0.395 | -0.0405 | -0.24 | 0.779 | -0.0378 | 0.531 | 0.494 | 0.914 (inactive) | -0.217 | -0.029 | 0.847 | 2.78 | -0.519 | -0.141 | -0.156 | -0.127
3 | CCOC(=O)C1=C[C@@H](C(C)(C)C)N(S(=O)(=O)c2ccc(C)cc2)[C@H]1c1ccc(Cl)c(Cl)c1 | 1.34 | -0.501 | 0.595 | 1.46 | 0.122 | -0.154 | 0.213 | 0.863 | 0.735 | 1.35 | 0.867 | -0.179 (inactive) | 0.163 | 0.0601 | 0.497 | 1.79 | 1.03 | 1.3 | 0.185 | 1.16
4 | COCCOC(=O)N1C(=O)[C@@]2(c3ccccc31)[C@H](c1ccc(O)cc1)N1[C@H](c3ccccc3)[C@H](c3ccccc3)OC(=O)[C@H]1[C@@H]2C(N)=O | -1.11 | -0.823 | -0.827 | -0.284 | -0.0872 | -0.0256 | 0.0899 | -0.346 | -0.571 | -0.448 | 0.436 | 0.313 (inactive) | -0.27 | -0.114 | 0.711 | 0.531 | -0.0821 | -0.764 | -1.04 | 0.035
5 | CCCCC(=C=CC[C@H](O)c1ccccc1OCCO)C[C@H](O)c1cc(Cl)cc(Cl)c1O | 0.405 | -1.18 | -0.408 | 0.684 | 0.466 | -0.0445 | 0.0278 | 0.22 | 0.582 | 0.876 | 0.233 | 0.45 (inactive) | -0.0448 | -0.175 | 0.649 | 0.499 | 0.569 | 0.811 | -0.473 | 0.907
6 | O=c1cccc(-c2ccccc2)o1 | -0.815 | -0.144 | -0.491 | -0.604 | -0.108 | -0.0863 | 0.0141 | -0.295 | -0.0971 | -0.0278 | 0.66 | 2.27 (inactive) | -0.0933 | -0.0974 | 0.51 | -0.295 | -0.0258 | -1.1 | 0.223 | -0.234
